Reference: PubChem BioAssay AID1159580 (chemical genetic matrix, 2015)
Hit rate of the full screen: of about 5,500 compounds, about 2,000 (36%) were called active. Not shown: some 18% with an inconclusive outcome. No stated cut-off is given here; in the data, active means normalized growth mostly below about 0.91 (no sharp cut-off); inconclusive means no clear call, values can overlap the other calls; inactive means mostly above about 0.92. Some of the results follow.

Assay: chemical genetic growth profiling, strain panel (AID 1159580);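 further: tested at 20 µM; growth read once vehicle control cultures reached saturation at 30 °C; 1 = growth at the plate median or of vehicle wells; lower values mean less growth of the strain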
Conditions: growth OD

Measured: normalized growth

COC(=O)c1c(C)cc(OC)cc1O
inactive: S. cerevisiae deletion strains, locus YJR075W, strain HOC1, hits give low values 0.974 | S. cerevisiae deletion strains, locus YKL009W, strain mrt4, hits give low values 0.964 | S. cerevisiae deletion strains, locus YKL068W, hits give low values 0.995 | S. cerevisiae deletion strains, locus YKL085W, strain MDH1 (second series), hits give low values 0.978 | S. cerevisiae deletion strains, locus YKL085W, strain MDH1, hits give low values 0.978 | S. cerevisiae deletion strains, locus YKL160W, strain elf1, hits give low values 0.971 | S. cerevisiae deletion strains, locus YKL190W, strain CNB1, hits give low values 0.991 | S. cerevisiae deletion strains, locus YKR001C, strain vps1, hits give low values 0.959 | S. cerevisiae deletion strains, locus YKR026C, strain gcn3, hits give low values 0.972 | S. cerevisiae deletion strains, locus YKR091W, strain srl3, hits give low values 0.974 | S. cerevisiae deletion strains, locus YLL001W, strain dnm1, hits give low values 0.973 | S. cerevisiae deletion strains, locus YLL026W, hits give low values 0.981 | S. cerevisiae deletion strains, locus YLL041C, strain sdh2, hits give low values 1 | S. cerevisiae deletion strains, locus YLR027C, strain aat2, hits give low values 0.967 | S. cerevisiae deletion strains, locus YLR039C, strain RIC1, hits give low values 0.995 | S. cerevisiae deletion strains, locus YLR058C, strain SHM2, hits give low values 0.998 | S. cerevisiae deletion strains, locus YLR102C, strain apc9, hits give low values 0.981 | S. cerevisiae deletion strains, locus YLR113W, strain HOG1, hits give low values 1.02 | S. cerevisiae deletion strains, locus YLR221C, strain rsa3, hits give low values 0.959 | S. cerevisiae deletion strains, locus YLR258W, strain gsy2, hits give low values 0.974 | S. cerevisiae deletion strains, locus YLR262C, strain YPT6 (second series), hits give low values 1.02 | S. cerevisiae deletion strains, locus YLR262C, strain YPT6, hits give low values 1.01 | S. cerevisiae deletion strains, locus YLR268W, strain sec22, hits give low values 0.989 | S. cerevisiae deletion strains, locus YLR320W, strain mms22, hits give low values 0.947 | S. cerevisiae deletion strains, locus YLR330W, strain CHS5, hits give low values 0.993 | S. cerevisiae deletion strains, locus YLR342W, strain FKS1 (second series), hits give low values 1 | S. cerevisiae deletion strains, locus YLR342W, strain FKS1, hits give low values 0.989 | S. cerevisiae deletion strains, locus YLR357W, strain rsc2, hits give low values 0.983 | S. cerevisiae deletion strains, locus YLR370C, strain arc18, hits give low values 0.986 | S. cerevisiae deletion strains, locus YLR371W, strain rom2, hits give low values 0.989 | S. cerevisiae deletion strains, locus YLR384C, strain iki3, hits give low values 0.976 | S. cerevisiae deletion strains, locus YLR418C, strain cdc73, hits give low values 0.941 | S. cerevisiae deletion strains, locus YML016C, strain PPZ1, hits give low values 0.982 | S. cerevisiae deletion strains, locus YML032C, strain rad52, hits give low values 0.976 | S. cerevisiae deletion strains, locus YML120C, strain ndi1, hits give low values 0.988 | S. cerevisiae deletion strains, locus YML124C, strain tub3, hits give low values 0.984 | S. cerevisiae deletion strains, locus YMR058W, strain fet3, hits give low values 0.978 | S. cerevisiae deletion strains, locus YMR078C, strain ctf18, hits give low values 0.981 | S. cerevisiae deletion strains, locus YMR125W, strain sto1, hits give low values 0.993 | S. cerevisiae deletion strains, locus YMR129W, hits give low values 0.993 | S. cerevisiae deletion strains, locus YMR205C, strain PFK2, hits give low values 0.95 | S. cerevisiae deletion strains, locus YMR223W, strain ubp8, hits give low values 0.971 | S. cerevisiae deletion strains, locus YMR231W, strain pep5, hits give low values 1 | S. cerevisiae deletion strains, locus YMR263W, strain SAP30, hits give low values 0.982 | S. cerevisiae deletion strains, locus YMR307W, strain GAS1, hits give low values 1.03 | S. cerevisiae deletion strains, locus YNL067W, strain RPL9B, hits give low values 0.994 | S. cerevisiae deletion strains, locus YNL071W, strain lat1, hits give low values 0.98 | S. cerevisiae deletion strains, locus YNL128W, strain TEP1, hits give low values 1.01 | S. cerevisiae deletion strains, locus YNL153C, strain GIM3, hits give low values 0.988 | S. cerevisiae deletion strains, locus YNL183C, strain NPR1, hits give low values 0.979 | S. cerevisiae deletion strains, locus YNL209W, strain ssb2, hits give low values 0.999 | S. cerevisiae deletion strains, locus YNL233W, strain BNI4, hits give low values 0.992 | S. cerevisiae deletion strains, locus YNL248C, strain rpa49, hits give low values 0.982 | S. cerevisiae deletion strains, locus YNL250W, strain rad50, hits give low values 0.979 | S. cerevisiae deletion strains, locus YNL271C, strain bni1, hits give low values 0.978 | S. cerevisiae deletion strains, locus YNL298W, strain CLA4, hits give low values 0.996 | S. cerevisiae deletion strains, locus YNL307C, strain MCK1, hits give low values 0.914 | S. cerevisiae deletion strains, locus YNL322C, strain KRE1 (second series), hits give low values 0.953 | S. cerevisiae deletion strains, locus YNL322C, strain KRE1, hits give low values 0.997 | S. cerevisiae deletion strains, locus YNR049C, strain mso1, hits give low values 0.998 | S. cerevisiae deletion strains, locus YNR052C, strain pop2, hits give low values 1 | S. cerevisiae deletion strains, locus YOL006C, strain TOP1, hits give low values 0.848 | S. cerevisiae deletion strains, locus YOL012C, strain htz1 0.923 | S. cerevisiae deletion strains, locus YOL147C, strain pex11, hits give low values 0.978 | S. cerevisiae deletion strains, locus YOR001W, strain rrp6, hits give low values 0.985 | S. cerevisiae deletion strains, locus YOR061W, strain CKA2, hits give low values 1.01 | S. cerevisiae deletion strains, locus YOR069W, strain VPS5, hits give low values 0.995 | S. cerevisiae deletion strains, locus YOR070C, strain gyp1, hits give low values 0.971 | S. cerevisiae deletion strains, locus YOR080W, strain dia2, hits give low values 0.982 | S. cerevisiae deletion strains, locus YOR083W, strain WHI5, hits give low values 0.96 | S. cerevisiae deletion strains, locus YOR106W, strain vam3, hits give low values 0.978 | S. cerevisiae deletion strains, locus YOR136W, strain idh2, hits give low values 0.995 | S. cerevisiae deletion strains, locus YOR144C, strain elg1, hits give low values 0.99 | S. cerevisiae deletion strains, locus YOR184W, strain ser1, hits give low values 0.922 | S. cerevisiae deletion strains, locus YOR231W, strain MKK1, hits give low values 1.03 | S. cerevisiae deletion strains, locus YOR265W, strain rbl2, hits give low values 0.965 | S. cerevisiae deletion strains, locus YOR270C, strain vph1, hits give low values 0.891 | S. cerevisiae deletion strains, locus YOR290C, strain snf2, hits give low values 0.977 | S. cerevisiae deletion strains, locus YOR316C, strain cot1, hits give low values 0.988 | S. cerevisiae deletion strains, locus YPL051W, strain arl3, hits give low values 0.954 | S. cerevisiae deletion strains, locus YPL055C, strain LGE1, hits give low values 1 | S. cerevisiae deletion strains, locus YPL078C, strain atp4, hits give low values 0.917 | S. cerevisiae deletion strains, locus YPL106C, strain sse1, hits give low values 0.929 | S. cerevisiae deletion strains, locus YPL240C, strain hsp82, hits give low values 0.974 | S. cerevisiae deletion strains, locus YPL241C, strain CIN2, hits give low values 0.994 | S. cerevisiae deletion strains, locus YPL256C, strain CLN2, hits give low values 1.03 | S. cerevisiae deletion strains, locus YPR119W, strain clb2, hits give low values 0.972 | S. cerevisiae deletion strains, locus YPR141C, strain kar3, hits give low values 0.98 | S. cerevisiae deletion strains, locus YPR163C, strain tif3, hits give low values 1 | S. cerevisiae deletion strains, locus YPR167C, strain met16, hits give low values 0.982 | S. cerevisiae deletion strains, strain wtn01, hits give low values 0.964 | S. cerevisiae strains, strain wild type, hits give low values 1
